The OligoGym collection

What follows are sequences tested against MAPK4 (assay: pooled miR-30 sensor sort-seq; sequence = guide strand). Settings: shRNA.
Note: reference of the scale not given here.

Row | Sequence | sensor-assay potency score (higher = more potent)
1 | TGAACTTGAACAGCTCACCCTG | -0.313
2 | TTGTAGTCGCAGGAGCGCCCGT | -1.23
3 | TTGCTGATTAGATTTAAGGTGC | -0.432
4 | TCTCCTAACACATTTGCTCTAT | -0.331
5 | TCTGAATAAAAGAACATCGAAT | -0.719
6 | TTAAAGAAAAAACAAAACCCAA | -1.11
7 | TAATGCTGATCAACGATCCTTG | 0.275

Each sequence was assayed against MAPKAPK2 in the same assay as above. Settings: shRNA.

Row | Sequence | sensor-assay potency score (higher = more potent)
8 | TTTGTTGATTGCATGATCCAAG | -0.653
9 | TTTTTTATCTTGATCTGCTCGT | 0.773
10 | TTGTAGTCATCGATGATGGCGT | -0.252
11 | TCCTCTGATACTTCTGACCATT | -1.62
12 | TTTTTATCTTGATCTGCTCGTA | 0.0929
13 | TTTTATCTTGATCTGCTCGTAG | 0.563
14 | TTTATCTTGATCTGCTCGTAGT | -0.523
15 | TTGATTGCATGATCCAAGGGTG | -0.156
16 | TTGAAGATCTGCAAAACTTTGC | 0.0666
17 | TTCTCTTTCTGTGAATGCCTGG | -0.0857
18 | TCGTACACATCCACGATCCGTA | 0.149
19 | TTGATCTGCAGGCCGGACTTGA | -0.944
